Screen size: about 310,000 compounds; about 2,200 (0.71%) showed an effect of 50% or more. The effect is printed as a negative number. Many of the other results were omitted from the sample, so strong results are more common in it than they were.
biological target: human ether-à-go-go-related gene (hERG) potassium channel (human, UniProt Q12809); test: primary screen, population patch clamp on CHO cells stably expressing hERG; higher = less effect of the substance
Sequence (Q12809 whole entry, looked up): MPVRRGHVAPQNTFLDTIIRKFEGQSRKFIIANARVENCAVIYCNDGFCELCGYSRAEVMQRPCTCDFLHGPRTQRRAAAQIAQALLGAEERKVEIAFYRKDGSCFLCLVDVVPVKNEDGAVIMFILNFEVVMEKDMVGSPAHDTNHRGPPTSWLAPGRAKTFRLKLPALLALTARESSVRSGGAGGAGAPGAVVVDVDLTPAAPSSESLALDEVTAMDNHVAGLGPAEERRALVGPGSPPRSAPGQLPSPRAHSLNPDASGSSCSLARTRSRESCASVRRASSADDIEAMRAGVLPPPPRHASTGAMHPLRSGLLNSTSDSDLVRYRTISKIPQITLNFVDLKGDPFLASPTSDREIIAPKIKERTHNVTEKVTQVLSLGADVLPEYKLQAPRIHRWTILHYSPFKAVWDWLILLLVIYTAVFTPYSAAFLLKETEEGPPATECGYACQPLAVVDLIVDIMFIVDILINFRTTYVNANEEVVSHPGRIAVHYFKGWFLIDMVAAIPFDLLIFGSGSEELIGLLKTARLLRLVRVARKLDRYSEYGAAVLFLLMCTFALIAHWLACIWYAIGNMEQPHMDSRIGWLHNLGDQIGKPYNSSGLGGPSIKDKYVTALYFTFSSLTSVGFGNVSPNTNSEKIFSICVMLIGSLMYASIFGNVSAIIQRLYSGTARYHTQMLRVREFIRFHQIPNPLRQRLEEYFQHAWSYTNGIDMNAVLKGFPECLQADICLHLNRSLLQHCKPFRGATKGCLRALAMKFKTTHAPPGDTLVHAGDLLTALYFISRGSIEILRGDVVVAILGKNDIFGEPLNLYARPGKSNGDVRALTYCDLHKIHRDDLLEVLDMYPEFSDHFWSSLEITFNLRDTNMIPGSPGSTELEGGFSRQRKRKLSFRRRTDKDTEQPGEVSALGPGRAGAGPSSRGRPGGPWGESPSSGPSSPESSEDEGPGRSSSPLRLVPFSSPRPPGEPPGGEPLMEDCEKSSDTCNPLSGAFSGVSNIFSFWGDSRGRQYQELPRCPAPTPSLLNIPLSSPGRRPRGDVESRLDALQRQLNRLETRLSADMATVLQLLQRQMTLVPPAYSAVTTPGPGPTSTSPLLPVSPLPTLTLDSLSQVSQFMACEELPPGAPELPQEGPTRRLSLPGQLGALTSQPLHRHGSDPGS

SMILES | hERG current change (%, negative = inhibition) at 1uM [%]
COc1ccc(NC(=O)c2ccc(NC(=O)c3cccs3)cc2)cc1 | 0.302
CCCCC(=O)Nc1c(-c2ccc(OC)c(OC)c2)c(=O)c2ccccc2n1C | 10.7
Cc1ccc(C(=O)N/C(=C\c2ccc(-c3ccc(Cl)cc3)o2)C(=O)NCCCN(C)C)cc1 | -93.5
COc1ccc(CCN(C)CC(O)COc2ccc(C(C)=O)cc2OC)cc1OC (stereo not shown) | 8.67
Br.N=c1n(CCN2CCOCC2)c2ccccc2n1CC(=O)c1ccc(Cl)c(Cl)c1 | -69.1
CCOC(=O)c1oc2ccc(S(=O)(=O)Nc3ccc4c(c3)n(C)c(=O)n4C)cc2c1C | 2.26
COc1ccccc1-n1c(/C=C/c2ccc(O)cc2)nc2ccccc2c1=O | 13
Cn1nccc1C(=O)N1CCN(c2ncccn2)CC1 | 9.95
Cc1nc2scc(-c3ccco3)c2c(=O)n1/N=C/N(C)C | 5.8
CN(C)CCCN(C(=O)c1ccco1)c1nc2ccc(F)cc2s1.Cl | -37.4
CCCNc1c(NS(=O)(=O)c2ccc(OC)c(OC)c2)c(=O)oc2ccccc12 | -77.2
Cc1onc(-c2ccccc2)c1-c1ccnn1C(=O)NC(C)C | 6.54
CC(C)C[C@H](NC(=O)c1[nH]cnc1C(=O)N[C@@H](Cc1ccccc1)C(=O)OCc1ccccc1)C(=O)OCc1ccccc1 | 10.2
O=C(c1cc2ccccc2oc1=O)N(Cc1cccs1)Cc1ccccc1Cl | 2.42
CCn1c(Cn2nnc(-c3ccccc3)n2)nnc1SCC(=O)Nc1ccc(C(C)=O)cc1 | 5.63
OCCC1CN(Cc2ccc(Oc3ncccn3)cc2)CCN1Cc1ccc(F)c(F)c1 (stereo not shown) | 8.89
O=C(c1ccc(F)cc1)N1CCN(C(=O)c2ccc([N+](=O)[O-])cc2)CC1 | -13.7
O=C(OCc1ccc([N+](=O)[O-])cc1)C1CC(=O)N(c2ccccc2)C1 (stereo not shown) | -36
COC(=O)CSc1nnc(CSc2nc(C)cc(C)n2)n1Cc1ccco1 | 11.5
Cc1ccc(CNC(=O)C2CCCC2)cc1 | 10.4
O=C(CCCCCn1c(SCC(=O)c2ccccc2)nc2ccccc2c1=O)NCc1ccco1 | 14.7
O=C(CSc1ccc2nnc(-c3ccccc3)n2n1)NCc1ccc2c(c1)OCO2 | -71

SMILES | hERG current change (%, negative = inhibition) at 1uM [%]
CC(=O)c1ccc(N2CCN(CC(O)COCc3ccco3)CC2)cc1 (stereo not shown) | -29.3
O=C(Nc1ccccc1N1CCCC1)c1ccc([N+](=O)[O-])o1 | 1.03
O=C(CSc1nc(-c2cccs2)nc2ccccc12)NC1CCS(=O)(=O)C1 (stereo not shown) | 17.3
CCOC(=O)c1[nH]c2ccc(Br)cc2c1NC(=O)CCN1CCCC(C)C1 (stereo not shown) | -66.8
Oc1ccc(-c2[nH]ncc2-c2ccc(Br)cc2)c(O)c1 | 6.73
COc1ccc(NC(=O)CSc2nc3c(sc4ccccc43)c(=O)n2CCCN2CCCC2)cc1 | -1.35
COc1ccc(CNS(=O)(=O)c2c(C(=O)N3CCCCCC3)c(C)n(C)c2C)cc1 | 10.5
COc1ccc(OCCN2CCOCC2)cc1 | 20.7
CCN(CC)CCCNC(=O)c1nn(-c2cccc(OC)c2)c(=O)c2ccccc12 | -66.9
O=C(CSC(=S)N1CCCCC1)c1c(F)cccc1F | 21.7
CC(C)c1ccc(NC(=O)CSc2nnc(-c3ccccn3)n2C)cc1 | -4.65
CCN(c1ccc(NC(=O)c2ccc(Cl)nc2)cc1)C(C)C | 12.2
CC(NC(=O)c1cc2c(=O)n3ccccc3nc2n(CC2CCCO2)c1=N)c1ccccc1 (stereo not shown) | -72.3
COc1ccc(NC(=O)NC2CC3CCCC(C2)N3Cc2ccccc2)cc1 (stereo not shown) | -17.4
O=C1CCCc2oc3c(cc(NS(=O)(=O)c4ccc5c6c(cccc46)C(=O)N5)c4ccccc43)c21 | -6.54
Cc1[nH]c2ccccc2c1C(=O)CN1CCN(C/C=C/c2ccccc2)CC1 | -50.4
O=C1CC2(CCN(C(=O)c3cccc(F)c3)CC2)Oc2ccccc21 | -32.6
O=C(Nc1ccnn1C1CCN(C2CCCCC2)CC1)c1ccccc1 | 12.1
Cc1cccc(OCC(=O)N2CCN(Cc3ccc([N+](=O)[O-])cc3)CC2)c1.O=C(O)C(=O)O | -60.5
O=C(O)c1ccc(S(=O)(=O)NCc2ccc3c(c2)OCO3)cc1 | 11.3
Cc1ccccc1-c1ccc(/C=C2/SC(N3CCOCC3)=NC2=O)o1 | -3.7

— publication PMC4336329 (PLoS ONE, 2015)
